# Assay results taken from publication PMC7862700, “An all-to-all approach to the identification of sequence-specific readers for epigenetic DNA modifications on cytosine”.
# Legend:
# Assay in all cases: DAPPL (digital affinity profiling via proximity ligation, sequencing); 10 mM Tris-HCl pH 7.5, 50 mM NaCl, 1 mM DTT, 4% glycerol, room temperature, 30 min; GST-TFs on glutathione beads, 16-mer random dsDNA library, 0.1% formaldehyde crosslink after washing; high values mean tight binding
# FEV = target: T1, FEV (Homo sapiens, UniProt Q99581 1-238); conditions: protein: recombinant; tags: N-terminal GST; dsDNA, one strand shown
# T1 sequence: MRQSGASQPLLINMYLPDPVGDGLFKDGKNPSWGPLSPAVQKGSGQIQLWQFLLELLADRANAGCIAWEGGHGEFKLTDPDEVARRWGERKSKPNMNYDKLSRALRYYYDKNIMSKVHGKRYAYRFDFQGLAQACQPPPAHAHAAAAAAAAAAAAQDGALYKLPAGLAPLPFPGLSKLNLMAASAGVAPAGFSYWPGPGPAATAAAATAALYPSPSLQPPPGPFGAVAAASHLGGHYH
# How it was run: (§1)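 Binding signal is each hexamer's read frequency for a factor divided by its frequency in the tag-only sample. The factors were GST-fused human transcription factors from yeast, captured on glutathione beads, DNA-barcoded and pooled with that sample. Pools were incubated with 200 nmole of a random double-stranded 16-mer DNA library in Tris/NaCl/DTT/glycerol buffer at room temperature for 30 min, then washed, crosslinked with 0.1% formaldehyde, proximity-ligated with BsaI/T4 ligase (1 h, 37 °C), PCR-amplified and sequenced on an Illumina NextSeq500.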
# ETV5 = ETV5 (Homo sapiens, UniProt P41161 1-510); conditions: protein: recombinant; tags: N-terminal GST; dsDNA, one strand shown
# How it was run: as §1
# HSF1 = HSF1 (Homo sapiens, UniProt Q00613 1-529); conditions: protein: recombinant; tags: N-terminal GST; chain copies: 3; dsDNA, one strand shown
# How it was run: as §1
# SPIC = target: T2, SPIC (Homo sapiens, UniProt Q8N5J4 1-248); conditions: protein: recombinant; tags: N-terminal GST; dsDNA, one strand shown
# T2 sequence: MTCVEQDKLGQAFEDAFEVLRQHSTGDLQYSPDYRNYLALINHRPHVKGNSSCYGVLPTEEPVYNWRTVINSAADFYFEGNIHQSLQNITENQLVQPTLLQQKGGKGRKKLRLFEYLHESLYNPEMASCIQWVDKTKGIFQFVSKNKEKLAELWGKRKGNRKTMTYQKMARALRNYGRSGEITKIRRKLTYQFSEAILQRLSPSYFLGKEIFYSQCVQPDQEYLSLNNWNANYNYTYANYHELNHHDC
# How it was run: as §1
# ELF4 = ELF4 (Homo sapiens, UniProt Q99607 1-663); conditions: protein: recombinant; tags: N-terminal GST; dsDNA, one strand shown
# How it was run: as §1
# ELK4 = target: T3, ELK4 (Homo sapiens, UniProt P28324-2 1-405); conditions: protein: recombinant; tags: N-terminal GST; dsDNA, one strand shown
# T3 sequence: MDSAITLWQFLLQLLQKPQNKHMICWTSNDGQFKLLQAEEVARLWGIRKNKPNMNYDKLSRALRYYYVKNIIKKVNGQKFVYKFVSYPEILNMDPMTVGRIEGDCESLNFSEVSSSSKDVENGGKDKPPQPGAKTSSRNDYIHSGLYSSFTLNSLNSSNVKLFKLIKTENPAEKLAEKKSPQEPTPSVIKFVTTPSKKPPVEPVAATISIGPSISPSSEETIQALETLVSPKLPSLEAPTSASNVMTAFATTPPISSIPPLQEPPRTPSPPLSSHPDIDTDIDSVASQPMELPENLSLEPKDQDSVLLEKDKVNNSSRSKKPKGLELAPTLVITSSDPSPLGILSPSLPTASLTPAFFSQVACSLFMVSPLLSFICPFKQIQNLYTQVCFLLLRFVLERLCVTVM
# How it was run: as §1
# ETV2 = target: T4, ETV2 (Homo sapiens, UniProt O00321 1-342); conditions: protein: recombinant; tags: N-terminal GST; dsDNA, one strand shown
# T4 sequence: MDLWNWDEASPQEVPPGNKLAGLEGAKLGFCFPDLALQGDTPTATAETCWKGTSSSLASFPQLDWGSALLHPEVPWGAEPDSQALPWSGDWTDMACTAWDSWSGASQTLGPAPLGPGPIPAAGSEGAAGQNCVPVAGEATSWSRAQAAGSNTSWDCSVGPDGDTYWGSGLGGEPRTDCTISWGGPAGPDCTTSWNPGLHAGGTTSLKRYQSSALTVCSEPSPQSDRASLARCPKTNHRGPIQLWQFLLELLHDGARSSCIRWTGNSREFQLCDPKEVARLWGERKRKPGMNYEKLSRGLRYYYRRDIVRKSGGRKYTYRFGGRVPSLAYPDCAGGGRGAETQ
# How it was run: as §1
# ELF3 = target: T5, ELF3 (Homo sapiens, UniProt P78545 1-371); conditions: protein: recombinant; tags: N-terminal GST; dsDNA, one strand shown
# T5 sequence: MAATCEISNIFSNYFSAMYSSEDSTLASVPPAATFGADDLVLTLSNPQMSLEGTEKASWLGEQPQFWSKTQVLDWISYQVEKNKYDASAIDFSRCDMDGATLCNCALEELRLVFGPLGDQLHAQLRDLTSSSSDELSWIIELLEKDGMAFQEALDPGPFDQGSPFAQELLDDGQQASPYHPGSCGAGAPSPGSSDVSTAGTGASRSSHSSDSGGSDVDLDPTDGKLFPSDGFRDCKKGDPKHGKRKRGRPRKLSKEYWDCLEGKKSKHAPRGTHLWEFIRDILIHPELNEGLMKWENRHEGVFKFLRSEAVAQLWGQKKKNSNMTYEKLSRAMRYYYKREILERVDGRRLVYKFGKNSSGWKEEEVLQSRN
# How it was run: as §1
# CRX = CRX (Homo sapiens, UniProt O43186 1-299); conditions: protein: recombinant; tags: N-terminal GST; dsDNA, one strand shown
# How it was run: as §1
# ETV1 = ETV1 (Homo sapiens, UniProt P50549 1-477); conditions: protein: recombinant; tags: N-terminal GST; dsDNA, one strand shown
# How it was run: as §1
# ERF = target: T6, ERF (Homo sapiens, UniProt P50548 1-548); conditions: protein: recombinant; tags: N-terminal GST; dsDNA, one strand shown
# T6 sequence: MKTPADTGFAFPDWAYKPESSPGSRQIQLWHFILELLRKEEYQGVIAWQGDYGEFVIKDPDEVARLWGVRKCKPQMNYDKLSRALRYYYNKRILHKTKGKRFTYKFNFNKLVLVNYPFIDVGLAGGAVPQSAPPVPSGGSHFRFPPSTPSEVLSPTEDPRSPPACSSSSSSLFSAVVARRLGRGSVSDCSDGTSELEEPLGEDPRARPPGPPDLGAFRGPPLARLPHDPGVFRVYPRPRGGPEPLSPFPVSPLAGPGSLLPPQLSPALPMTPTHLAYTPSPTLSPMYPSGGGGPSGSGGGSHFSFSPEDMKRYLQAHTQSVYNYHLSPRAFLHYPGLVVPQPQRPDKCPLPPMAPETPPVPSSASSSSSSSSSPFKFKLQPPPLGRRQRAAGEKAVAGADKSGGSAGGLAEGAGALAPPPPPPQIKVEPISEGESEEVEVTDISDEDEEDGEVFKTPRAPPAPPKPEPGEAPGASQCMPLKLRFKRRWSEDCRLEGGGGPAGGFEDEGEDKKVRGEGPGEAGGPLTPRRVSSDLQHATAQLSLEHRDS
# How it was run: as §1
# ETV3L = target: T7, ETV3L (Homo sapiens, UniProt Q6ZN32 1-361); conditions: protein: recombinant; tags: N-terminal GST; dsDNA, one strand shown
# T7 sequence: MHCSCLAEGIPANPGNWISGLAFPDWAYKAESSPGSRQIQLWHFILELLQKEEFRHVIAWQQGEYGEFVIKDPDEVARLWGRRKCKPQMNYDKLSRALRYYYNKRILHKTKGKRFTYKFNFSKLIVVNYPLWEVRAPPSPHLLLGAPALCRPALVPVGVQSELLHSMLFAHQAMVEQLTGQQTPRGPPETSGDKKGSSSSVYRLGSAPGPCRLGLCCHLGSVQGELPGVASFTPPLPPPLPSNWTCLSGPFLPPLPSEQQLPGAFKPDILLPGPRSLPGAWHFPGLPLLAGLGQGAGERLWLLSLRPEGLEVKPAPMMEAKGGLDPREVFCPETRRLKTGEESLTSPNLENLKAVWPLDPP
# How it was run: as §1
# ETS2 = target: T8, ETS2 (Homo sapiens, UniProt P15036 1-469); conditions: protein: recombinant; tags: N-terminal GST; dsDNA, one strand shown
# T8 sequence: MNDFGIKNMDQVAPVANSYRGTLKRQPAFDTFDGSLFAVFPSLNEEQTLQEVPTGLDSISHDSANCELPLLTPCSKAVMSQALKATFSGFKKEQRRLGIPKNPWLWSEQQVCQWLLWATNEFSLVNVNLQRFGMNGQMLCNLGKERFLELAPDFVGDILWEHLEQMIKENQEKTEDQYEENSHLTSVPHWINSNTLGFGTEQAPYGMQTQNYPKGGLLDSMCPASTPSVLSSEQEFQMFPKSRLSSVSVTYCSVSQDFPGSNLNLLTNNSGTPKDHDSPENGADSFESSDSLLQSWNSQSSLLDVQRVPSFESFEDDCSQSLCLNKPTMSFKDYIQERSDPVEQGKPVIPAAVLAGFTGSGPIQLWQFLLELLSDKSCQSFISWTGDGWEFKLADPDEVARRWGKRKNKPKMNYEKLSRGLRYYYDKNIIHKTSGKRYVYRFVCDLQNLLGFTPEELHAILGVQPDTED
# How it was run: as §1
# SPDEF = target: T9, SPDEF (Homo sapiens, UniProt O95238 1-335); conditions: protein: recombinant; tags: N-terminal GST; dsDNA, one strand shown
# T9 sequence: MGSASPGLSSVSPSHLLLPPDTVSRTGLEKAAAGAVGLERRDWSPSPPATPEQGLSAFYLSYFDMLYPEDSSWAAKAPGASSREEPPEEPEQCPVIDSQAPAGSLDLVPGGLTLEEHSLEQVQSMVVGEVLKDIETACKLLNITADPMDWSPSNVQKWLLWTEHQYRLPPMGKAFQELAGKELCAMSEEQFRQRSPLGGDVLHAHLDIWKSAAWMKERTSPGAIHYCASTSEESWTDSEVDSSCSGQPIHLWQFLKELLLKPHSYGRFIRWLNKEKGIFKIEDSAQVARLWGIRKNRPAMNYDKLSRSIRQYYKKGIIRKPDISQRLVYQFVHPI
# How it was run: as §1
# ETV7 = target: T10, ETV7 (Homo sapiens, UniProt Q9Y603 1-341); conditions: protein: recombinant; tags: N-terminal GST; dsDNA, one strand shown
# T10 sequence: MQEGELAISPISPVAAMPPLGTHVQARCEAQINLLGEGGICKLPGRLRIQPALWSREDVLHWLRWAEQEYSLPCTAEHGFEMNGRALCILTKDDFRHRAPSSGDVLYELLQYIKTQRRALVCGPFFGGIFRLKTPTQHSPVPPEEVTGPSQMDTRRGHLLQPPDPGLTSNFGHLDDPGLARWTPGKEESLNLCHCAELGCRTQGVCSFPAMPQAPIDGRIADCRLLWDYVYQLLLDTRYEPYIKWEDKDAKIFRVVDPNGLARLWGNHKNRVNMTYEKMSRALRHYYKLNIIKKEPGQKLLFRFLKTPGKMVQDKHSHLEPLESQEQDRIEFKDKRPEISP
# How it was run: as §1
# ELF5 = target: T11, ELF5 (Homo sapiens, UniProt Q9UKW6-2 1-255); conditions: protein: recombinant; tags: N-terminal GST; dsDNA, one strand shown
# T11 sequence: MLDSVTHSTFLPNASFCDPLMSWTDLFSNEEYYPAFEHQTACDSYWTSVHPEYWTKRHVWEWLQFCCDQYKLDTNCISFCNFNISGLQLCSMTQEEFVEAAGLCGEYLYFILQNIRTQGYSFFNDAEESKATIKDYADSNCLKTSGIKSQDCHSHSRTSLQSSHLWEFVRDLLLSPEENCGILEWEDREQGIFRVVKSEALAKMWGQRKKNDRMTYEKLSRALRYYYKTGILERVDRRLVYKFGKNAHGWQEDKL
# How it was run: as §1
# ETV3 = target: T12, ETV3 (Homo sapiens, UniProt P41162-2 1-143); conditions: protein: recombinant; tags: N-terminal GST; dsDNA, one strand shown
# T12 sequence: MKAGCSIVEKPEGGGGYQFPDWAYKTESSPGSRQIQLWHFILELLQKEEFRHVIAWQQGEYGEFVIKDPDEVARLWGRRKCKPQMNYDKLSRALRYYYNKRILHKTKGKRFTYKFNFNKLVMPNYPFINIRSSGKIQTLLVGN
# How it was run: as §1
# ETV6 = ETV6 (Homo sapiens, UniProt P41212 1-452); conditions: protein: recombinant; tags: N-terminal GST; dsDNA, one strand shown
# How it was run: as §1
# Sequence of ETV1 (P50549 whole entry): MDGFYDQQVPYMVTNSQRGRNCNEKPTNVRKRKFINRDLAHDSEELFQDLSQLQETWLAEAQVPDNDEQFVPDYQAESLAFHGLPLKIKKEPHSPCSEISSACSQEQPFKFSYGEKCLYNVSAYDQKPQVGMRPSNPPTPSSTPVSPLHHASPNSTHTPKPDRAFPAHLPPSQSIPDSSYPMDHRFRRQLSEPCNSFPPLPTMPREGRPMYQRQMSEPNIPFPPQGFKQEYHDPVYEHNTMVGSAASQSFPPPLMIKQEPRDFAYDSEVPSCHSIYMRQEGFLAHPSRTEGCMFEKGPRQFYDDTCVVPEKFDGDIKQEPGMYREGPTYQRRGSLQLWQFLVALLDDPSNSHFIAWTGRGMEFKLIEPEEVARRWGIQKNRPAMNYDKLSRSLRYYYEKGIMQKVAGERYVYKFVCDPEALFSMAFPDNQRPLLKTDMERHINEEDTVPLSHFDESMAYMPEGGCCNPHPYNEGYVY
# Sequence of ELF4 (Q99607 whole entry): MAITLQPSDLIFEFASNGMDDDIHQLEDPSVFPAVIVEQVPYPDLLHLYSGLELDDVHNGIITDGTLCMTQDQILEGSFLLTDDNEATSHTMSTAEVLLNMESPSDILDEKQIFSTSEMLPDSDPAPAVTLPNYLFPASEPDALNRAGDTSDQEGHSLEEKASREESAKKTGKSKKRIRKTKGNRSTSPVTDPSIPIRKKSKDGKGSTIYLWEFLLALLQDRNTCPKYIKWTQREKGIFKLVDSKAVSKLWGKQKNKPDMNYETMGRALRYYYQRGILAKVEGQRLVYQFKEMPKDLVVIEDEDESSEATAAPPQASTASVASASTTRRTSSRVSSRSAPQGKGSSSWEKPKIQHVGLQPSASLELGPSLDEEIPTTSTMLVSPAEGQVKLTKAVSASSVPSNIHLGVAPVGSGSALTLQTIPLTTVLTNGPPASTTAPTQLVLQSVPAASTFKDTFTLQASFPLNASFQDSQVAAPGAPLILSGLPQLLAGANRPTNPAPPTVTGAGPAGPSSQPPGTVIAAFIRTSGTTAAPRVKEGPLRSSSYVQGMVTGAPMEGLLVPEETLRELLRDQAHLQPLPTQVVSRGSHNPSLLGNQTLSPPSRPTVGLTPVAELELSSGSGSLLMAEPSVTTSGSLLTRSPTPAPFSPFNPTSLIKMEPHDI
# Sequence of ETV6 (P41212 whole entry): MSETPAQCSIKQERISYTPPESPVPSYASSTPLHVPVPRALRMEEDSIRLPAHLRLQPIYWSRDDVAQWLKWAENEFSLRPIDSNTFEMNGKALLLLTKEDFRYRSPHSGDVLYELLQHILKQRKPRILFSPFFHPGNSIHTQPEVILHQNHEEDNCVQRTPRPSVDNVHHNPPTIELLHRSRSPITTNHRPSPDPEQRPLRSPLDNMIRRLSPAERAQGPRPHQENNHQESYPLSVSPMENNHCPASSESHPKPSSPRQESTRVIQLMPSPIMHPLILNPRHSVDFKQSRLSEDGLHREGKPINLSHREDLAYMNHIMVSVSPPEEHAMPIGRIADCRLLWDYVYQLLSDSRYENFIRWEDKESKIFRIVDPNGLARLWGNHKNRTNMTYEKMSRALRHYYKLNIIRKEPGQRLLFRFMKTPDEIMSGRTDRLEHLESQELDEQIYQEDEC
# Sequence of HSF1 (Q00613 whole entry): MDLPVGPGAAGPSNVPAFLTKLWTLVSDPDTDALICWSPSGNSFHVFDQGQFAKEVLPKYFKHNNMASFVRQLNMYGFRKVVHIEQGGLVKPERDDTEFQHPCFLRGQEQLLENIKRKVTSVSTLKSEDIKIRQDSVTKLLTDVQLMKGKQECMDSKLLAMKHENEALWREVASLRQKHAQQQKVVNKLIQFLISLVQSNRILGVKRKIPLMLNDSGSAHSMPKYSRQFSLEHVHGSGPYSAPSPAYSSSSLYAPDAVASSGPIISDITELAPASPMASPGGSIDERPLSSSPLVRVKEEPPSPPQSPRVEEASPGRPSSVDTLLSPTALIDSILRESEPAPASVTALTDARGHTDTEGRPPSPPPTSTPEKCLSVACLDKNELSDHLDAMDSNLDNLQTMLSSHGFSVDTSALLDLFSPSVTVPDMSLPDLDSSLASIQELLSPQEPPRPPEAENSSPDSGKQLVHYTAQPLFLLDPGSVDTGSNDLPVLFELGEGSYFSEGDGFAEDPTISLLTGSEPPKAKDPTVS
# Sequence of CRX (O43186 whole entry): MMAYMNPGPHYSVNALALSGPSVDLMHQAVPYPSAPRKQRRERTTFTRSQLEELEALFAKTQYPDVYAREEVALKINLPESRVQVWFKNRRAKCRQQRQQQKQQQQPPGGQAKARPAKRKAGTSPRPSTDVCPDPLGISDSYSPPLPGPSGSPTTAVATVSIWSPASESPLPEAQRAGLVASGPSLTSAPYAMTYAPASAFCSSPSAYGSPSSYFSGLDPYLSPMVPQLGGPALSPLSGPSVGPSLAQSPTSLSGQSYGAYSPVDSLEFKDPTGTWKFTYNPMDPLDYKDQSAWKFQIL
# Sequence of ETV5 (P41161 whole entry): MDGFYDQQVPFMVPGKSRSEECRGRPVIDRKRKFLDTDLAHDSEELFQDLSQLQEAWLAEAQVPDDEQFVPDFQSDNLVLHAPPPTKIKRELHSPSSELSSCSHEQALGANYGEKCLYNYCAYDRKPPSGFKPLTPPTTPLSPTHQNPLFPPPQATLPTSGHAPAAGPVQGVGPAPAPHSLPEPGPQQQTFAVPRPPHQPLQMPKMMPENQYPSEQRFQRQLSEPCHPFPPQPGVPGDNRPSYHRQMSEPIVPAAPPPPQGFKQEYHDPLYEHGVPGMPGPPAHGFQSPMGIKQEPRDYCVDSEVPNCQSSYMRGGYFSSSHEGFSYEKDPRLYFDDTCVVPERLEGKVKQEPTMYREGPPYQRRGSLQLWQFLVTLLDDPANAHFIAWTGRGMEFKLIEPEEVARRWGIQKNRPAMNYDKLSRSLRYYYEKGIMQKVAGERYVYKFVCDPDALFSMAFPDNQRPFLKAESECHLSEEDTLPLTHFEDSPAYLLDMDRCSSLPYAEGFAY
sequence,measurement,setting,value
CTTCAG,binding signal,FEV,"1.26 fold enrichment (6-mer frequency, TF over GST control)"
same,binding signal,ETV5,"1.21 fold enrichment (6-mer frequency, TF over GST control)"
same,binding signal,HSF1,"1.23 fold enrichment (6-mer frequency, TF over GST control)"
same,binding signal,SPIC,"1.26 fold enrichment (6-mer frequency, TF over GST control)"
same,binding signal,ELF4,"1.34 fold enrichment (6-mer frequency, TF over GST control)"
same,binding signal,ELK4,"1.41 fold enrichment (6-mer frequency, TF over GST control)"
same,binding signal,ETV2,"1.23 fold enrichment (6-mer frequency, TF over GST control)"
same,binding signal,ELF3,"1.39 fold enrichment (6-mer frequency, TF over GST control)"
same,binding signal,CRX,"1.16 fold enrichment (6-mer frequency, TF over GST control)"
same,binding signal,ETV1,"1.33 fold enrichment (6-mer frequency, TF over GST control)"
same,binding signal,ERF,"1.27 fold enrichment (6-mer frequency, TF over GST control)"
same,binding signal,ETV3L,"1.26 fold enrichment (6-mer frequency, TF over GST control)"
same,binding signal,ETS2,"1.33 fold enrichment (6-mer frequency, TF over GST control)"
same,binding signal,SPDEF,"1.34 fold enrichment (6-mer frequency, TF over GST control)"
same,binding signal,ETV7,"1.29 fold enrichment (6-mer frequency, TF over GST control)"
same,binding signal,ELF5,"1.35 fold enrichment (6-mer frequency, TF over GST control)"
same,binding signal,ETV3,"1.17 fold enrichment (6-mer frequency, TF over GST control)"
same,binding signal,ETV6,"1.37 fold enrichment (6-mer frequency, TF over GST control)"
